Screening data from PubChem BioAssay.
The list is not random: actives were taken first. Their share in the collection is about 0.99%.
TRPML1 agonist: human mucolipin-1 channel agonism; activation, % (concentration not given with the values); Q9GZU1; TRPML1-expressing cells, Ca2+ dye fluorescence, FDSS; actives 0.12% (n = 410,000); in the data active = activation above about 50%; inconclusive = mostly about 30% to 49%
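TRPML1-DL cells, Tet-induced overnight (~16 h, 37 degrees C), loaded 45-90 min at room temperature with Ca8 no-wash calcium dye plus quencher. FDSS fluorescence: 10 s baseline, compound pin-transfer, 110 s agonist read, then EC80 54-4 (4uM final) and 110 s antagonist read.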
TRPV1 potentiator: potentiators of human vanilloid receptor 1 (TRPV1); TRPV1-expressing cells, Fluo-8 calcium influx, capsaicin EC20 potentiation; Q8NER1; actives 0.02% (n = 320,000); potentiation, % at 8.33 µM; in the data active = potentiation above about 80%; inconclusive = between about 30% and that limit
Target sequence (Q8NER1 whole entry, looked up): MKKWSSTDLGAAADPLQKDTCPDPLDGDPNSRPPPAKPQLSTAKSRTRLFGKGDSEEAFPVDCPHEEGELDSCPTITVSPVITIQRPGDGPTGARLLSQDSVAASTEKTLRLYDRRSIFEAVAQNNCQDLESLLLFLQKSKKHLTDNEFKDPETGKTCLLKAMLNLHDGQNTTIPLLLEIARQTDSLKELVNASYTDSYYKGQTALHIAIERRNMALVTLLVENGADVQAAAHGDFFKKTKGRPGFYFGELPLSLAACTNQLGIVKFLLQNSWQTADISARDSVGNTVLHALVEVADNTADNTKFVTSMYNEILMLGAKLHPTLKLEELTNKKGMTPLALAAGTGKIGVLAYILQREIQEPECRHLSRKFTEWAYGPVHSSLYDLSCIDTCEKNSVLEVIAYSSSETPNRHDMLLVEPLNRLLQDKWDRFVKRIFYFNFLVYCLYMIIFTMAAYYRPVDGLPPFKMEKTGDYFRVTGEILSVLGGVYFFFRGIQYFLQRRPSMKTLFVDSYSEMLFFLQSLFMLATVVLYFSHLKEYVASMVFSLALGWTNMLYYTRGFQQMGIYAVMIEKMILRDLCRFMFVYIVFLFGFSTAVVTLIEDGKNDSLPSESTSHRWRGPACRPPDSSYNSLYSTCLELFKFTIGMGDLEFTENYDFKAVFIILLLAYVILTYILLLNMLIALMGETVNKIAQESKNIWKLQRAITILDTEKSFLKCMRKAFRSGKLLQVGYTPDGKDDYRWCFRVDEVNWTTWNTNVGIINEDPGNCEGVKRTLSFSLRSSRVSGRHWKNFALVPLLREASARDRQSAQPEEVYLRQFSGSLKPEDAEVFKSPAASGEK
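TRPV1-expressing cells were cultured overnight at 35.5C and loaded with Fluo-8 calcium dye for 40 to 90 min at room temperature. After a 10 s baseline, compound was added and calcium influx was read kinetically for 3 min (ex 480/em 520 nm).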
TRPV1 ag: human TRPV1 agonism; activation, % at 8.33 µM; actives 0.19% (n = 320,000); TRPV1-expressing cells, Fluo-8 calcium influx, agonist mode; Q8NER1; in the data active = activation above about 80%; inconclusive = between about 30% and that limit
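Cells expressing TRPV1 were dye-loaded with Fluo-8 and read kinetically: 10 s baseline, 3 min after compound (agonist portion), then 2 min after EC20 capsaicin (allosteric enhancer portion). Calcium-bound dye fluorescence at 480/520 nm.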
TRHR PAM: allosterically enhances the human TRH receptor | P34981 | enhancement, % at 2 µM | TRHR cells, fluo-8 calcium fluorescence, EC20 TRH enhancement | actives 0.66% (n = 360,000) | AID 493056; in the data active = enhancement above about 30%
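Enhancer read-out: after compound pinning and an initial kinetic agonist-mode read, an EC20 of TRH (10 nM final) was injected and fluo-8 calcium signal (Ex 480/Em 530) followed at 1 s/cycle for 100 cycles in TRHR-expressing cells.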
TRPML1 inh: inhibitors of human TRPML1 channel. Q9GZU1. AID 624415. actives 0.02% (n = 390,000). activity change, negative = inhibition, % (test concentration not listed). TRPML1-inducible cells, Ca2+ dye fluorescence, FDSS; stronger effect = lower value; inhibition of EC80 agonist-evoked calcium signal; in the data active = activity change below about -50%; inconclusive = between about -30% and that limit;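 also: stimulus is agonist 54-4 at its EC80 concentration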
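Tet-induced TRPML1-DL cells loaded with Ca8 no-wash calcium dye were read kinetically on FDSS. Compound addition was followed by EC80 agonist 54-4 (4 uM final); inhibition was read over 110 s.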
TRHR ag: activates the human TRH receptor; P34981; TRHR cells, calcium flux fluo-8, FDSS agonist mode; activation, % at 2 µM; actives 0.18% (n = 360,000); AID 493084; in the data active = activation above about 30%
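TRHR-expressing cells loaded with fluo-8 calcium dye; 23 nL library compound pin-transferred, kinetic FDSS fluorescence (Ex 480/Em 530) recorded about 180 s for agonist-induced calcium release, before a 10 nM TRH EC20 addition for potentiator mode.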
Hits are given with their value.

`Cc1ccc(N(Cc2cccs2)C(=O)c2ccccc2)cc1` gave TRPML1 agonist inactive, TRHR PAM inactive, TRPML1 inh inactive and TRHR ag inactive.
For O=C(CCN1C(=O)c2ccccc2C1=O)Nc1ccc(S(=O)(=O)N2CCOCC2)cc1 the results were TRPML1 agonist inactive, TRPV1 potentiator inactive, TRPV1 ag inactive, TRHR PAM inactive, TRPML1 inh inactive and TRHR ag inactive.
Screening Cn1c(CNC(=O)c2ccccc2)nnc1SCC(=O)Nc1nccs1 returned TRPML1 agonist inactive, TRPV1 potentiator inactive, TRPV1 ag inactive, TRHR PAM inactive, TRPML1 inh inactive and TRHR ag inactive.
Screening COc1ccc(S(=O)(=O)N2CCC(N3CCN(Cc4ccccc4)CC3)CC2)cc1 returned TRPML1 agonist inactive, TRPV1 potentiator inconclusive, TRPV1 ag inactive, TRHR PAM 31, TRPML1 inh inactive and TRHR ag inactive.
Screening CCN1CCN(Cc2c(O)ccc3c2O/C(=C\C=C\c2ccccc2OC)C3=O)CC1 returned TRPML1 agonist inactive, TRPV1 potentiator inactive, TRPV1 ag inactive, TRHR PAM inactive, TRPML1 inh inactive and TRHR ag 33.
Screening O=C(CNC(=O)C1CCCCC1)OC(C(=O)Nc1cc(C(F)(F)F)ccc1Cl)c1ccccc1 (configuration not stated) returned TRHR PAM inactive and TRHR ag inactive.
Screening O=C1c2ccccc2-c2onc3c(Oc4ccccc4)cc(O)c1c23 returned TRPV1 potentiator inactive, TRPV1 ag inactive, TRHR PAM inactive and TRHR ag inactive.
CCN(CC)S(=O)(=O)c1ccc2c(c1)[nH]c(=S)n2CC was read as TRPML1 agonist inactive, TRPV1 potentiator inactive, TRPV1 ag inactive, TRHR PAM 38, TRPML1 inh inactive and TRHR ag inactive.
`O=C(COC(=O)C1CC1)NCCc1ccccc1` gave TRPML1 agonist inactive and TRPML1 inh inactive.
Screening COc1ccc(N2CCN(C(=O)Nc3cn(CC(C)C)c(=O)c4ccccc34)CC2)cc1 returned TRPML1 agonist inactive, TRHR PAM inactive, TRPML1 inh inactive and TRHR ag inactive.
`NC(=O)c1ccc(NC(=O)CNCc2ccccc2Cl)cc1` gave TRPML1 agonist inactive, TRPV1 potentiator inactive, TRPV1 ag inactive, TRHR PAM inactive, TRPML1 inh inactive and TRHR ag inactive.
`CCCC(=O)Nc1cccc(Oc2ccc3c(c2)C(=O)NC3=O)c1` gave TRPML1 agonist inactive, TRPV1 potentiator inactive, TRPV1 ag inactive, TRHR PAM 35, TRPML1 inh inactive and TRHR ag inactive.
Screening COc1ccc(/C=C2\Oc3cc(OC(=O)N4CCOCC4)ccc3C2=O)cc1 returned TRPML1 agonist inactive, TRPV1 potentiator inactive, TRPV1 ag inactive, TRHR PAM inactive, TRPML1 inh inactive and TRHR ag inactive.
For Cc1nn2c(CN(C(=O)COc3ccccc3)c3ccccc3)nnc2c2ccccc12 the results were TRPML1 agonist inactive, TRPV1 potentiator inactive, TRPV1 ag inactive, TRHR PAM 40, TRPML1 inh inactive and TRHR ag inactive.
`CNC(=O)NC(=O)C(NC1CCCc2ccccc21)c1ccccc1` (configuration not stated) gave TRPML1 agonist inactive, TRPV1 potentiator inconclusive, TRPV1 ag inactive, TRHR PAM inactive, TRPML1 inh inactive and TRHR ag inactive.
Screening CC(=O)Oc1ccc2c(c1)Oc1cc(OC(C)=O)ccc1C21OC(=O)c2ccccc21 returned TRPML1 agonist 113, TRPV1 potentiator inactive, TRPV1 ag 140, TRHR PAM inactive, TRPML1 inh inactive and TRHR ag 106.
Screening CC(C)(C)c1ccc(NC(=S)NCc2cccnc2)cc1 returned TRPML1 agonist inactive, TRPV1 potentiator inactive, TRPV1 ag 86.4, TRHR PAM inactive, TRPML1 inh inactive and TRHR ag inactive.
For Cc1cc(C)nc(/N=C(\N)Nc2ccc(F)c([N+](=O)[O-])c2)n1 the results were TRPML1 agonist 74.6 and TRPML1 inh inactive.
Screening O=c1c2cccnc2[nH]c(=S)n1Cc1ccccc1 returned TRPML1 agonist inactive, TRPV1 potentiator inactive, TRPV1 ag inactive, TRHR PAM 32, TRPML1 inh inactive and TRHR ag inactive.
